We go through 113 sequences from publication PMC4242493, “Sequence specificity incompletely defines the genome-wide occupancy of Myc”.

In all, about 33,000 sequences were measured (“normalized occupancy”: median about 0.075, highest 2% from about 0.095 on). The full list was thinned out, with the highest values kept by preference.

Sequence of MaxL homodimer (P61244 whole entry): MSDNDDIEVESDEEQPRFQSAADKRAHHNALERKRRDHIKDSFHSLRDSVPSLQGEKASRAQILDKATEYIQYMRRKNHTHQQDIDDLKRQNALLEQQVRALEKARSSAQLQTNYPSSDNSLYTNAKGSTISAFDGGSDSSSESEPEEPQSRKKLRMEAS

The assay addresses MaxL homodimer (Homo sapiens, UniProt P61244 1-160). As to the kind of experiment: universal protein-binding microarray (PBM); PBS-based mixture, 10 nM His-tagged protein dimer, 2% milk, 200 ng/uL BSA, 50 ng/uL salmon testes DNA, 0.02% TX-100; detection with Alexa 488 anti-His antibody;; high values mean tight binding. The settings on record: protein: recombinant; tags: C-terminal His-tag (pET21a); chain copies: 2; dsDNA, one strand shown. The method, boiled down: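 Each 8-mer received a fluorescence intensity from GenePix 4400A scans of Agilent 4 x 44 K 'all 10-mer' universal arrays. Those arrays had been incubated with His-tagged protein dimer at 10 nM, and the bound protein was marked with a fluorophore-conjugated anti-His antibody at 10 ng/μL. Binding occupancy is the intensity scaled to that of the highest-ranked sequence word.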
CACATTGA: the binding signal came out at 0.0932 normalized occupancy.

On to CCGTGTAA, for which the binding signal amounted to 0.0797 normalized occupancy.

Regarding ATATGGCG, the binding signal turned out to be 0.0846 normalized occupancy.

For the sequence AAGCATCC, the binding signal was found to be 0.0817 normalized occupancy.

As for CGTGTGGC, the binding signal amounted to 0.0953 normalized occupancy.

For ACCCCCCC, the binding signal turned out to be 0.0963 normalized occupancy.

Regarding ACATCGTC, the binding signal came out at 0.0753 normalized occupancy.

With ACATCACC, the binding signal amounted to 0.0798 normalized occupancy.

Regarding CAACCTAA, the binding signal worked out at 0.0744 normalized occupancy.

With CCACACAA, the binding signal was determined as 0.0772 normalized occupancy.

With GGCATGCA, the binding signal is 0.109 normalized occupancy.

With GAGGGGAA, the binding signal amounted to 0.0755 normalized occupancy.

Consider CGCCATGA, for which the binding signal is 0.0842 normalized occupancy.

On to ACTAAGTC, for which the binding signal amounted to 0.0734 normalized occupancy.

Regarding CAACTTAG, the binding signal was 0.0721 normalized occupancy.

In the case of CTACGTGA, the binding signal amounted to 0.0799 normalized occupancy.

On to TCTCACAA, for which the binding signal is 0.0786 normalized occupancy.

Consider CCCACGAG, for which the binding signal turned out to be 0.0996 normalized occupancy.

Take AACCACGC: the binding signal was 0.0983 normalized occupancy.

For the sequence TCAAATAA, the binding signal was 0.0786 normalized occupancy.

For AAACATGT, the binding signal was determined as 0.0983 normalized occupancy.

Turning to CAGCACGC, the binding signal worked out at 0.0982 normalized occupancy.

Turning to ACCACGTC, the binding signal is 0.0945 normalized occupancy.

Take CCCACGCC: the binding signal is 0.099 normalized occupancy.

In the case of AATCATGA, the binding signal came out at 0.0851 normalized occupancy.

For the sequence CAAGCGAG, the binding signal amounted to 0.0757 normalized occupancy.

As to AACGTGAG, the binding signal was determined as 0.0854 normalized occupancy.

In the case of ACATGCTC, the binding signal came to 0.106 normalized occupancy.

Turning to AAACACAG, the binding signal came out at 0.0769 normalized occupancy.

For CCATGCCG, the binding signal amounted to 0.1 normalized occupancy.

Take CAGCATGG: the binding signal amounted to 0.13 normalized occupancy.

ACCAAGGC: the binding signal is 0.0726 normalized occupancy.

Regarding CGCCATGC, the binding signal was 0.0988 normalized occupancy.

Consider ATCGTGTA, for which the binding signal stood at 0.0829 normalized occupancy.

Turning to GACAAAAC, the binding signal was found to be 0.0749 normalized occupancy.

For TATGAGGA, the binding signal worked out at 0.0851 normalized occupancy.

With CATGTATA, the binding signal amounted to 0.089 normalized occupancy.

For CCACGCAG, the binding signal turned out to be 0.0904 normalized occupancy.

For the sequence AGTGAAAG, the binding signal came out at 0.0743 normalized occupancy.

In the case of AATGTGTA, the binding signal is 0.0864 normalized occupancy.

With GACGTGAA, the binding signal was 0.0766 normalized occupancy.

For the sequence GAGTGGCC, the binding signal is 0.073 normalized occupancy.

On to GTGCATAA, for which the binding signal turned out to be 0.0861 normalized occupancy.

Consider AATGCTAG, for which the binding signal was 0.079 normalized occupancy.

As for CTAAGAAA, the binding signal worked out at 0.0728 normalized occupancy.

In the case of ATGCGTTG, the binding signal came to 0.0816 normalized occupancy.

Take CATGCATC: the binding signal amounted to 0.0997 normalized occupancy.

Turning to AAATGTTG, the binding signal was found to be 0.0794 normalized occupancy.

Regarding ACACATCT, the binding signal came to 0.0851 normalized occupancy.

Regarding ACCACCTC, the binding signal is 0.0834 normalized occupancy.

For the sequence CCGCATGA, the binding signal turned out to be 0.113 normalized occupancy.

Consider ATAACGTC, for which the binding signal turned out to be 0.0773 normalized occupancy.

For CCACATAA, the binding signal stood at 0.0799 normalized occupancy.

As for GAGCTATA, the binding signal worked out at 0.0729 normalized occupancy.

Turning to CTCCATGA, the binding signal turned out to be 0.0798 normalized occupancy.

For the sequence AGACCCTC, the binding signal was found to be 0.0752 normalized occupancy.

In the case of AAGAGGGC, the binding signal was determined as 0.0738 normalized occupancy.

Consider CACATGGC, for which the binding signal turned out to be 0.199 normalized occupancy.

On to GTAGTCCA, for which the binding signal came to 0.0722 normalized occupancy.

ACACTGAC: the binding signal came to 0.0742 normalized occupancy.

With ACGCATGG, the binding signal was 0.136 normalized occupancy.

Regarding CATGTGTA, the binding signal was 0.131 normalized occupancy.

For ACATATGT, the binding signal stood at 0.0906 normalized occupancy.

As to AGGAGACA, the binding signal was determined as 0.084 normalized occupancy.

CCTGCAGG: the binding signal turned out to be 0.074 normalized occupancy.

Take AGTGTGTA: the binding signal worked out at 0.0806 normalized occupancy.

Turning to ACCGTGGG, the binding signal was determined as 0.0732 normalized occupancy.

Take ACCGGTTA: the binding signal is 0.0751 normalized occupancy.

For CGAGGGCA, the binding signal was found to be 0.0765 normalized occupancy.

Regarding TATAAACA, the binding signal came out at 0.0776 normalized occupancy.

For CTTTCTGC, the binding signal was 0.0723 normalized occupancy.

On to CGTGTGCC, for which the binding signal turned out to be 0.0918 normalized occupancy.

Consider GATGATTA, for which the binding signal was 0.0816 normalized occupancy.

For AGCACGAA, the binding signal worked out at 0.0827 normalized occupancy.

On to ATGCGCAC, for which the binding signal was found to be 0.0828 normalized occupancy.

As for ATACGAGA, the binding signal came out at 0.0785 normalized occupancy.

With GCACACGC, the binding signal was 0.1 normalized occupancy.

Regarding ACGCGCCC, the binding signal was 0.0753 normalized occupancy.

Consider ACGGTTAA, for which the binding signal was found to be 0.0751 normalized occupancy.

Consider TAGCGTGA, for which the binding signal was 0.0905 normalized occupancy.

Regarding GACCACGA, the binding signal was 0.0865 normalized occupancy.

Take AAGTGTGC: the binding signal turned out to be 0.0869 normalized occupancy.

Turning to ACTGCATG, the binding signal is 0.0859 normalized occupancy.

For the sequence CACGTGAA, the binding signal was 0.231 normalized occupancy.

Take AGTGGTCA: the binding signal worked out at 0.0751 normalized occupancy.

With ACATGCTG, the binding signal is 0.124 normalized occupancy.

Turning to CGAAAGCA, the binding signal turned out to be 0.0741 normalized occupancy.

CATGAGTC: the binding signal is 0.091 normalized occupancy.

For the sequence ACATACAG, the binding signal is 0.0868 normalized occupancy.

On to AAGCACTA, for which the binding signal turned out to be 0.0755 normalized occupancy.

TCGTGCAA: the binding signal was 0.0766 normalized occupancy.

For TCCATGCA, the binding signal turned out to be 0.0861 normalized occupancy.

For the sequence CGCGCGCG, the binding signal came to 0.0873 normalized occupancy.

As to ACCCGTCA, the binding signal was determined as 0.0779 normalized occupancy.

As for AATTACGA, the binding signal was determined as 0.0775 normalized occupancy.

In the case of CTTGCACA, the binding signal is 0.0801 normalized occupancy.

Regarding GATCATGC, the binding signal was found to be 0.101 normalized occupancy.

Regarding CAAACCGA, the binding signal came to 0.0737 normalized occupancy.

In the case of ATGGAAGC, the binding signal was 0.0783 normalized occupancy.

ACCGTCCA: the binding signal is 0.0727 normalized occupancy.

With AAGTGACC, the binding signal was determined as 0.0751 normalized occupancy.

With AGCGTGGC, the binding signal came out at 0.108 normalized occupancy.

Consider AGTCATGA, for which the binding signal was 0.0829 normalized occupancy.

On to AGGGTTGC, for which the binding signal stood at 0.0731 normalized occupancy.

On to CTAGCTCA, for which the binding signal worked out at 0.0759 normalized occupancy.

For the sequence GGAGAAGA, the binding signal came to 0.0765 normalized occupancy.

Regarding CATATGGG, the binding signal is 0.103 normalized occupancy.

For the sequence ATACCACG, the binding signal is 0.0991 normalized occupancy.

With GAACACGA, the binding signal came to 0.0948 normalized occupancy.

As for GTCTTCAA, the binding signal worked out at 0.0773 normalized occupancy.

As for CGGTGGAA, the binding signal was 0.0725 normalized occupancy.

Regarding ACTGTTCA, the binding signal came out at 0.073 normalized occupancy.

Consider CGCATGGA, for which the binding signal turned out to be 0.106 normalized occupancy.
